An excerpt weighted towards active compounds, which were near 5.7% of everything screened.
DAX1 inh-1 – DAX1 (NR0B1) inhibitors on StAR promoter, primary screen, cell-based, luminescence, SF-1 (NR5A1), full-length DAX-1. inhibition, % at 6.8 µM. HEK293T StAR-luciferase reporter, SF-1/DAX-1 repression relief. 370,000 tested, 1.1% active. AID 652010, 2013;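 active means inhibition above the mean over all tested compounds plus 3 SD, cut at about 3.6% in these data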;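 further: higher inhibition means more luminescence from relief of DAX-1 repression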
hgDAF-12 ag – H. glycines DAF-12 receptor agonists, primary screen, cell-based, luminescence, HEK293, GAL4 fusion, UAS-luciferase; Nuclear hormone receptor DAF-12 (Heterodera glycines), GAL4 fusion; HEK293 GAL4-hgDAF12 UAS-luciferase reporter, agonist luminescence; normalized to butyrate control; activation, % at 6.8 µM; 370,000 tested, 1.8% active;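 active means activation above a cutoff set at the mean of all screened compounds plus 3 SD, cut at about 10% in these data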
AHR act – AHR activators, primary screen, cell-based, luminescence, luciferase reporter, human; 320,000 tested, 2.5% active; AID 2796, 2010; activation, % at 5 µM; AHR-responsive luciferase reporter cells; in the data active means activation above about 47%
DAX1 inh-2 – DAX1 (NR0B1) inhibitors, primary screen, cell-based, HEK293, Gal4-DAX1, luciferase luminescence. inhibition, % at 6.75 µM. HEK293 Gal4-DAX1 luciferase reporter. 340,000 tested, 0.99% active;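 active means inhibition above the mean over all tested compounds plus 3 SD, cut at about 4.2% in these data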;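 further: inhibition shows as a rise in luminescence from relieved DAX1 repression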
Target sequence (P51843 207-470 limits assumed): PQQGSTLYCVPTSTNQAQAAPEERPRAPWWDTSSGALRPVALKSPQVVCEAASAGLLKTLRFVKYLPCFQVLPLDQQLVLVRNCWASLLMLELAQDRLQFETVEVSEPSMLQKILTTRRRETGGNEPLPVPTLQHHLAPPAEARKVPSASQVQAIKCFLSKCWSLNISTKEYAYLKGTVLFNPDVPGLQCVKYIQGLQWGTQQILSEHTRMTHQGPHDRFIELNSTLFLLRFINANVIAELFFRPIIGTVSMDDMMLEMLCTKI
hcDAF-12 act – H. contortus DAF-12 nuclear receptor activators, primary screen, cell-based, luminescence, HEK293, lit1-tk-luc reporter; 370,000 tested, 1.4% active; activation, % at 6.8 µM; HEK293 hcDAF-12 lit1-tk-luc reporter; 0% DMSO, 100% Δ7-dafachronic acid;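 active means activation above the mean of all tested compounds plus 3 SD, cut at about 5.5% in these data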
ssDAF12 agonist – S. stercoralis DAF-12 nuclear receptor activators, primary screen, cell-based, luminescence, HEK293, GRIP1 co-expression, lit1-tk-luc; Nuclear hormone receptor DAF-12 (Strongyloides stercoralis); HEK293 ssDAF-12/GRIP1 lit1-tk-luc reporter; % of 3 µM dafachronic acid response; 370,000 tested, 1% active; activation, % at 6.8 µM; AID 652126, 2013;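 active means activation above the mean over all tested compounds plus 3 SD, cut at about 0.9% in these data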
Large screens that a line does not name were inactive.

Cc1cccc(N2CCN(C(=O)COc3ccc4c(C)cc(=O)oc4c3C)CC2)c1C	none
COc1ccc(S(=O)(=O)NCc2cccnc2)cc1NC(=O)c1ccccc1	DAX1 inh-2 5.3
O=C(CN1C(=O)CCC1=O)NC(=O)NC1CCCC1	DAX1 inh-2 4.6
Cc1cccc(NC(=O)[C@@H]2CCCN2S(=O)(=O)c2ccc(Cl)cc2)c1	none
CCCn1c(SCC(=O)N2CCN(CC)CC2)nc2c1c(=O)n(C)c(=O)n2C	none
CCOC(=O)c1c(-c2cc(OC)c(OC)c(OC)c2)csc1N	none (no result: AHR act)
COc1cc(/C=N/Nc2ccc(F)cc2F)cc(OC)c1OC	AHR act 70.2
COc1cc2c(c(OC)c1OC)-c1ccc(NCc3ccccc3)c(=O)cc1C(NC(C)=O)CC2 (configuration not stated)	DAX1 inh-1 4.0 (no result: AHR act)
Cc1ccc(NC(=O)CCC(=O)NNC(=O)COc2ccc([N+](=O)[O-])cc2)cc1C	AHR act 53.3
O=C(O)c1ccc(N/N=C/c2ccncc2)cc1	none
CCCCN(C(=O)CCC(=O)Nc1cc(C)on1)C(C(=O)NC1CCCC1)c1ccccc1OCC (configuration not stated)	none
CC(C)c1ccc(N(C(=O)c2csnn2)C(C(=O)NC2CCCC2)c2cccnc2)cc1 (configuration not stated)	none
CC(=O)c1c(C)nc(C)nc1NC(=O)Cc1ccccc1	none
Cc1nc2sc(C(c3ccco3)N3CCc4ccccc4C3)c(O)n2n1 (configuration not stated)	AHR act 51.2
CCNC(=O)N1CCN(c2ccc(N3CCN(Cc4ccccc4)[C@@H](C)C3)c(C)c2)[C@@H](C)C1	none (no result: AHR act, DAX1 inh-2)
C#CCn1c2ccccc2c(=O)n1C(C)C	none (no result: AHR act, DAX1 inh-2)
O=C(CC1CCCC1)NNC(=O)c1ccccc1O	ssDAF12 agonist 1.3 (no result: AHR act)
Cc1cccc(-c2nnc(SCC(=O)Nc3ccc(-c4nc5ccc(C)cc5s4)cc3)n2Cc2ccco2)c1	none (no result: AHR act, DAX1 inh-2)
FC(F)(F)c1cccc(NC(=S)Nc2cccc(NC(=S)Nc3cccc(C(F)(F)F)c3)n2)c1	AHR act 66
COc1cc(-c2nc3ccccc3c(=O)n2N)cc(OC)c1OC	ssDAF12 agonist 5.7
CCc1cccc(C)c1NC(=O)CSc1n[nH]c(N)n1	DAX1 inh-1 4.2
COc1ccc(-c2nnc(-c3ccc(N)cc3)o2)cc1	hgDAF-12 ag 11.2
CC(=O)c1ccc(NC(=O)CSc2nnc(Cn3c(=O)sc4ccccc43)n2C)cc1	DAX1 inh-2 4.8
CC(Cc1cccs1)NC(=O)Nc1ccc([N+](=O)[O-])cc1 (configuration not stated)	hgDAF-12 ag 13.1
Cc1ccc(C)c(NC(=S)NNC(=O)c2csc3c2CCCC3)c1	none
COc1ccc(Cl)cc1Nc1nc(-c2sc(NC(=O)c3ccccc3)nc2C)cs1	AHR act 95 (no result: DAX1 inh-1, hgDAF-12 ag, DAX1 inh-2, hcDAF-12 act, ssDAF12 agonist)
O=c1c2[nH]c3ccccc3c2ncn1CCCn1ccnc1	AHR act 65.6
CC(C)NC(=O)CNc1ccc(C(F)(F)F)cc1[N+](=O)[O-]	AHR act 52.4
COc1ccc(CNC(=O)Cn2ncn3c(cc4ccccc43)c2=O)cc1	none
Oc1ccc(/C=N/N2CCCCC2)c(O)c1O	none
Cn1c(SCC(=O)NCC2CCCO2)ncc(C(=O)Nc2ccc(F)cc2)c1=O (configuration not stated)	AHR act 50.9
COc1ccc(NC(=O)/C(C#N)=C/c2ccc(Br)o2)cc1	none
O=C(O)c1ccc(O)cc1O	none
CC(=O)c1cccc(NC(=O)Cn2cnc(S(=O)(=O)N3CCOCC3)c2)c1	none (no result: DAX1 inh-1, hgDAF-12 ag, hcDAF-12 act, ssDAF12 agonist)
O=C(Nc1ccon1)c1csc2c1CCCC2	none
COC(=O)C1=C(C)N(C)C(=O)NC1c1c(O)ccc2ccccc12 (configuration not stated)	none
COc1ccc(CNC(=O)CCCC(=O)n2nc(C)c3ccccc32)cc1	none
O=C(Nc1ccccc1N1CCOCC1)c1cccc([N+](=O)[O-])c1	AHR act 66.6
CSCc1ccc(C(=O)NCCSc2ccc(Br)cc2)cc1	DAX1 inh-1 4.1
CCCCCCCCN1C(=O)[C@@H](CC(=O)NCCCN2CCCC2=O)C[C@@]2(C(=O)OC)C1=C[C@H](C(C)C)O[C@@H]2C1CC1	none (no result: AHR act, DAX1 inh-2)
CSc1ccccc1NC(=O)C1(C)CCN1C(=O)CCC1CCCC1 (configuration not stated)	none (no result: AHR act, DAX1 inh-2)
CC(C)C(=O)Nc1cccc(NC(=S)NC(=O)c2cccs2)c1	DAX1 inh-1 4.1, AHR act 48
CC(=O)c1ccc(S(=O)(=O)N2CCCC(N(C)CCc3ccccn3)C2)cc1 (configuration not stated)	none
O=C(CSc1nc(-c2ccc(F)cc2)cc(C(F)(F)F)n1)NCCN1CCOCC1	none
c1ccc(-c2ccc(-c3ccncn3)cc2)cc1	hgDAF-12 ag 12
Cc1[nH]c2ccccc2c1C(=O)COc1ccccc1F	AHR act 63.3
CC(C(=O)N1CCCC1)N1CCN(S(=O)(=O)c2ccccc2)CC1 (configuration not stated)	none
CCC(C)Nc1nc(-c2ccc3c(c2)NC(=O)CO3)cs1 (configuration not stated)	AHR act 62.7
COc1cccc(-c2nn(-c3ccccc3)cc2CO)c1	none
c1ccc2c(c1)OCCOCCOc1ccccc1OCCOCCO2	AHR act 64.2
Cc1ccc(NS(=O)(=O)c2ccccc2)c([N+](=O)[O-])c1	none (no result: AHR act)
COC(=O)c1cccc(-n2c(C)cc(O)cc2=O)c1	none (no result: AHR act, DAX1 inh-2)
COc1ccc(C2=Nc3ccccc3NC(=O)C2N(C(=O)c2cnc(C)cn2)c2ccc(N3CCOCC3)cc2)cc1 (configuration not stated)	DAX1 inh-1 3.7 (no result: AHR act, DAX1 inh-2)
Cc1cccc(C(=O)Nc2nc3ncccn3c2-c2ccccc2)c1	none (no result: AHR act, DAX1 inh-2)
CC(C)(C)Nc1nc(Cl)nc(NCCN2CCOCC2)n1	DAX1 inh-2 5.4
COCCn1c(SCC(=O)Nc2ccc(C(C)=O)cc2)nc2c([nH]c3ccccc32)c1=O	none
O=C(NN1C(=O)c2ccccc2NC1c1ccccn1)c1ccc([N+](=O)[O-])cc1 (configuration not stated)	ssDAF12 agonist 1.0
CC(C)(C)C1CCC(=NNC(=S)Nc2cccnc2)CC1 (configuration not stated)	ssDAF12 agonist 3.8
O=C(Nc1cccc(F)c1)c1ccc2c(c1)OCO2	AHR act 56
CC(=O)Nc1ccc(S(=O)(=O)C(C#N)c2nc3ccccc3nc2NCCCO)cc1 (configuration not stated)	DAX1 inh-2 5.3
Cc1cc(C(=O)N2CCC2(C)C(=O)Nc2ccc3[nH]ncc3c2)nn1C (configuration not stated)	none (no result: AHR act, DAX1 inh-2)
O=C(CSc1ccccn1)Nc1nc2ccccc2s1	none
Cc1ccc(NC(=O)COC(=O)CC2CC3CCC2C3)cc1S(=O)(=O)N1CCOCC1 (configuration not stated)	DAX1 inh-1 3.6

High-throughput results deposited in PubChem BioAssay by The Scripps Research Institute Molecular Screening Center.
